# Compounds with a hit are over-represented: about 4% of the library has one in this group of screens.
# esBAF inh: blocks esBAF chromatin remodeling in mouse ES cells | reporter increase, % at 12.5 µM | Bmi1-luciferase knock-in reporter, 24 h; 100% = twice the neutral-well signal | 350,000 tested, 2% active | AID 602393; in the data active = activation above about 40%; inconclusive = no clear call, values can overlap the other calls;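 also: 0% = median of the plate's neutral control wells and 100% = double that signal; a rise in the Bmi1 reporter signal indicates esBAF inhibition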
# Wnt bcat act: activators of Wnt/beta-catenin signaling; activation, % at 9.35 µM; Wnt/beta-catenin reporter cell assay, activator, plate reader; 300,000 tested, 1.2% active; AID 743398; in the data active = activation above about 30%, passing the limit was not always enough; inconclusive = no clear call, values can overlap the other calls;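 also: 0% = neutral control wells and 100% = positive control wells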
# Statin myotox sup: suppressors of simvastatin-induced myotoxicity in C2C12 myotubes | ATP luminescence, 48 h; scaled: DMSO 0, geranylgeraniol control 100 | 330,000 tested, 0.78% active | rescue of ATP level, % at 7.49 µM;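 active = mean ATP rescue above about 67%, or every replicate alone reaching that limit, limit read from the data, passing the limit was not always enough; inconclusive = no clear call, values can overlap the other calls; inactive = mean under the limit and some replicate under it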;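 also: myotubes were challenged with 10 µM simvastatin during compound exposure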
# EBV LMP1 NFkB: reduces LMP1-driven NF-kappaB luciferase signal | LMP1-induced NF-kappaB luciferase reporter cells, luminescence | inhibition, % at 12.5 µM | 350,000 tested, 0.69% active | AID 504558; in the data active = inhibition above about 41%; inconclusive = no clear call, values can overlap the other calls;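 also: 0% = neutral control wells and 100% = reference inhibitor control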
# MITF act: activators of MITF-driven TRPM1 promoter activity in SK-MEL-5 cells; SK-MEL-5 TRPM1-promoter luciferase, 24 h; % of positive control, neutral wells = 0; activation, % at 12.5 µM; 300,000 tested, 0.75% active;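 active = mean activation of at least 80% with every replicate also reaching 80%; inconclusive = mean reaches 80% but some replicate falls short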;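 also: 0% = neutral control wells and 100% = parthenolide positive control wells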
# TRPM1 prom inh: reduces MITF-dependent TRPM1 promoter luciferase signal. SK-MEL-5 TRPM1 promoter luciferase, 24 h. inhibition, % at 12.5 µM. 330,000 tested, 0.83% active. AID 488899;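 active = mean inhibition across replicates of 60% or more, whatever share of single replicates reaches that level; inconclusive = some that reach 60%, reason not given; inactive = mean inhibition across replicates below 60%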
# An asterisk follows results filed as active; u = inconclusive; x = no result shown.
SMILES,esBAF inh,Wnt bcat act,Statin myotox sup,EBV LMP1 NFkB,MITF act,TRPM1 prom inh
O=C(N/N=C/c1ccc(OCc2ccccc2)cc1)c1cccs1,48.3*,x,-26.1,13.2,54.9,-57.1
CCCCOc1ccc2ccccc2c1C=O,73.1*,7.8,-11.8,-22.7,54.9,-58.7
CN(Cc1cnn(-c2ccc(F)cc2)c1)Cc1nc(Cc2ccccc2)no1,0.8,0.5,-6.0,-11.9,-3.9,5.1
O=CN(/C=C1\Sc2ccccc2C1=O)Cc1ccccc1,51.5*,8.2,5.9,-3.5,11.4,-15.2
C/C(=N\NC(=O)c1ccccc1-n1cccc1)C1CC1,0.6,x,-13.4,-6.3,5.6,3.0
COc1cccc2c1C(=O)c1ccc3ccccc3c1C2=O,46.7*,x,9.1,-38.7,41.5,-42.5
O=C(c1cccs1)c1coc2ccc(O)cc12,67.3*,51.2*,12.3,4.9,94.3*,-85.5
c1cncc(CSc2ccc(-c3cccs3)nn2)c1,56.3*,14.4,0.0,-23.6,66.9,-61.1
C[C@@H]1C2CC(C/C2=N\NC(=O)c2ccncc2)C1(C)C (stereo not given in full),2.1,2.0,8.6,71.8*,0.8,-0.3
NS(=O)(=O)c1ccc(CCNC(=O)CCCn2c(=O)[nH]c3ccc(Br)cc3c2=O)cc1,x,-0.9,x,3.7,5.9,-13.1
COCCn1c(N)c(C(=O)Nc2sc3c(c2C(=O)OC)CCCC3)c2nc3ccccc3nc21,3.1,x,99.2*,-2.6,16.4,-13.8
C[C@H]1CN([C@@H](C)CO)C(=O)c2cccc(NS(=O)(=O)c3cn(C)cn3)c2O[C@H]1CN(C)CC1CC1,-3.1,x,-11.1,x,x,x
CCn1c(CCc2ccccc2)nc2ccccc21,42.1*,7.5,-17.9,-2.0,x,-20.7
Cc1ccc(C(=O)N/C(=C/c2ccccc2)C(=O)NC(Cc2ccccc2)C(=O)O)cc1 (stereo not given),x,x,x,10.1,-1.5,-3.6
Clc1ccc(/C=N/Nc2ncnc3ccccc23)cc1Cl,74.3*,u,x,-37.1,x,-31.9
CC(C)CCNC(=O)[C@@H](NC(=O)c1c(F)cccc1F)C(C)C,0.3,-2.4,-4.7,0.3,x,-6.8
CCCc1cc(=O)[nH]c(SCC(=O)NCCC2=CCCCC2)n1,x,0.7,x,-4.3,6.4,-1.8
Cc1ccc(CNc2nc(N)c([N+](=O)[O-])c(Nc3ccc(F)cc3)n2)cc1,6.0,0.0,122.8*,8.1,9.5,-8.4
O=C(CC12CC3CC(CC(C3)C1)C2)N1CCOCC1,-2.4,-1.8,115.3*,0.9,-7.7,6.6
Cc1noc(C)c1S(=O)(=O)Nc1ccc2c(c1)C(=O)N([C@H](C)CO)C[C@H](C)[C@H](CN(C)Cc1ccncc1)OCCCC[C@@H](C)O2,-1.3,x,x,x,x,x
N=c1n(Cc2ccccc2)c2ccccc2n1CC(O)COc1ccc(Cl)cc1Cl (stereo not given),x,-12.6,x,-13.4,-97.9,98.3*
CCCN(CC)c1ncnc2[nH]ncc12,-11.0,-3.2,-0.6,43.1*,20.2,-16.9
N#C[C@H]1[C@H](c2ccc(-c3cccnc3)cc2)[C@H](CO)N1C(=O)C1CC1,-0.8,x,2.8,x,x,x
O=C1NC2c3c(Cl)sc(Cl)c3C(=O)C2O1 (stereo not given),5.6,-1.9,18.2,-4.9,-4.4,4.0
C=CCn1cnc2c(sc3nc(C)cc(C)c32)c1=O,x,30.0,x,-12.9,x,-33.5
SMILES,esBAF inh,Wnt bcat act,Statin myotox sup,EBV LMP1 NFkB,MITF act,TRPM1 prom inh
CCNc1nc(NC(C)(C)C)nc(N(CC)n2cnnc2)n1,2.9,-1.2,-2.9,1.2,7.7,-11.0
O=C(COC(=O)Cn1cnc2ccccc21)Nc1cc2c(cc1Cl)C(=O)c1ccccc1C2=O,52.1*,-0.7,11.4,-26.3,1.0,-1.0
Cc1cc(C)c2nc(N3CCC(C(=O)NCCCN4CC(C)CC(C)C4)CC3)sc2c1 (stereo not given),x,1.7,x,-88.1,-82.0,83.2*
Cc1cc(NC(=O)c2ccc(OCC3CCCO3)cc2)ccc1Br (stereo not given),70.6*,52.0*,-17.3,-36.9,x,x
C/C(CCc1ccccc1)=N\NC(=O)c1ccccc1,x,x,x,9.5,5.9,-5.9
Cc1ccc(-c2cc3nc(NCCc4ccncc4)n(C)c(=O)c3s2)cc1,16.0,42.4*,-21.7,x,x,x
COC(=O)c1ccc(N(CC(=O)NC2CCCC2)C(=O)CNC(=O)c2cccs2)cc1,-2.1,-0.7,-8.4,-3.1,7.8,-8.6
CC(=O)NC(c1ccco1)c1cc(F)c2cccnc2c1O (stereo not given),-62.4,0.9,22.2,31.7,6.0,-3.0
